Source: PubChem BioAssay (NCATS)
Results filed as inconclusive are left out. The source made the active and inactive calls. Calls come from the whole dose curve; as a rule, active = well fitted curve in the direction sought with a large enough effect; inconclusive = small, poorly fitted or top-dose-only effect, or another doubt; inactive = no such curve, though single readings can be large; an effect the other way counts as inactive or inconclusive.

What was measured:
[1] = target: Luciferin 4-monooxygenase (Photinus pyralis) (UniProt P08659); experiment: Primary firefly luciferase (FLuc) qHTS assay for identification of artifact compounds. (AID 1845220); note: nearly all actives have a fitted effect of over 60% in size;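 for activity change, negative = inhibition: series mostly up to about 54 µM; plate controls were DMSO vehicle for no effect and no enzyme for full effect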
How it was run: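 Titrated compounds were incubated 15 min at RT, protected from light, with luciferin and ATP at 10 uM; reaction started with 10 nM FLuc, luminescence imaged at 5 min, and concentration-response fitted by Hill equation.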

[2] = Primary fluorescence-based thiol-reactive (MSTI) qHTS assay for identification of artifact compounds. (AID 1845221); note: nearly all actives have a fitted effect of over 65% in size; note: potency is the fitted concentration of half-maximal effect
How it was run: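 MSTI probe at 4 uM final in 2% DMSO/PBS pH 7.4; compounds, 1 h at room temperature in dark. Fluorescence Ex/Em 525/598 nm, normalised to Acetyl-MSTI and MSTI, fitted to 4-parameter Hill.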

[3] = system: Nanoluciferase (engineered Oplophorus gracilirostris luciferase); experiment: Primary Nanoluciferase (NLuc) qHTS assay for identification of artifact compounds. (AID 1845222);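 note: NLuc secreted into diluted conditioned medium of S16 cells; series mostly up to about 54 µM; 0% = DMSO and -100% = no enzyme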
How it was run: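 qHTS format, against NLuc in S16 cell-conditioned medium. Nano-Glo substrate 1:100 was added after 15 min at room temperature. Luminescence was taken after a further 5 min.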

[4] = Primary redox qHTS assay for identification of artifact compounds. (AID 1845223);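 note: 0% = DMSO and 100% = reference compound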
How it was run: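 Redox-cycling detection via DTT (250 uM final) oxidation coupled to Amplex Red (25 uM)/HRP (250 mU/mL) in HBSS. 15 min preincubation plus 30 min after DTT, room temperature. Ex/Em 525/598 nm; 4-parameter Hill fit against DMSO and 10 uM DA3003.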

O=C(CCC1CCN(Cc2ccccc2)CC1)c1ccc2c(c1)NCCCC2
inactive: Potency [1] | Potency [2] | Potency [3] | outcome [4]

CN1[C@@H]2CC[C@H]1CC(NC(=O)n1c(=O)[nH]c3ccccc31)C2 (some centres undefined)
inactive: Potency [1] | Potency [2] | Potency [3] | outcome [4]

C[N+]1(CC2COC(c3ccccc3)(c3ccccc3)O2)CCCCC1 (centres undefined)
inactive: Potency [1] | Potency [2] | Potency [3] | outcome [4]

OC1(c2ccc(Cl)c(C(F)(F)F)c2)CCN(CCCC(c2ccc(F)cc2)c2ccc(F)cc2)CC1
inactive: Potency [1] | Potency [2] | Potency [3] | outcome [4]

COC(=O)C1=CO[C@@H](O)[C@@H]2C(CO)=CC[C@H]12
inactive: Potency [1] | Potency [3] | outcome [4]
active: Potency [2] 13.4 µM

CCOC(=O)c1ccc(OCCN2C[C@H](O)[C@@H](O)[C@H](O)[C@H]2CO)cc1
inactive: Potency [1] | Potency [2] | Potency [3] | outcome [4]

COc1ccccc1N1CCN(CCN2C(=O)CC3(CCCC3)CC2=O)CC1
inactive: Potency [1] | Potency [2] | Potency [3] | outcome [4]

Cc1nn(-c2ccccc2)c(C)c1/C=N/N1CCN(Cc2ccccc2)CC1
inactive: Potency [1] | Potency [2] | Potency [3] | outcome [4]

O=C1CC[C@H](C(=O)N2CCCCC2)N1
inactive: Potency [1] | Potency [2] | Potency [3] | outcome [4]

CC(=O)[C@H]1CC[C@H]2[C@@H]3C=CC4=CC(=O)CC[C@@]4(C)[C@@H]3CC[C@]12C
inactive: Potency [1] | Potency [2] | Potency [3] | outcome [4]

CC(=O)Nc1ccn(C2COC(COC(=O)c3ccccc3)O2)c(=O)n1 (centres undefined)
inactive: Potency [1] | Potency [2] | Potency [3] | outcome [4]

Nc1c(NC/C=C\COc2cc(CN3CCCCC3)ccn2)c(=O)c1=O
inactive: Potency [1] | Potency [2] | Potency [3] | outcome [4]

O=C1[C@@H]2[C@H]3CC[C@H](C3)[C@@H]2C(=O)N1CCCCN1CCN(c2ncccn2)CC1
inactive: Potency [1] | Potency [2] | Potency [3] | outcome [4]

N[C@@H](Cn1ccc(=O)c(O)c1)C(=O)O
inactive: activity change, negative = inhibition [1] -9.21% [at 6.45 µM] | activity, negative = inhibition [3] -6.53% [at 6.45 µM] | redox activity (% of DA3003) [4] -4.94% [at 6.41 µM]

CCC(C(=O)NC(=O)NC(C)=O)c1ccccc1 (centres undefined)
inactive: Potency [1] | Potency [2] | Potency [3] | outcome [4]

CC(=O)Oc1ccc(C2(c3ccc(OC(C)=O)cc3)Oc3ccccc3NC2=O)cc1
inactive: Potency [1] | Potency [2] | Potency [3] | outcome [4]

COC(=O)C1=C(C)NC(COC(N)=O)=C(C(=O)OC(C)C)C1c1cccc(Cl)c1Cl (centres undefined)
inactive: Potency [1] | Potency [2] | outcome [4]

Clc1ccc2c(c1)N=C(N1CCNCC1)c1ccccc1N2
inactive: Potency [1] | Potency [3] | outcome [4]
